Laboratory results from PubChem BioAssay (NCATS).
Results filed as inconclusive are left out. Unmarked numbers belong to inactive results. Calls of active or inactive are those of the source. The call rests on the fitted dose curve; in most records, active means well fitted inhibition curve with a large enough effect; inconclusive means small, poorly fitted or top-dose-only effect; inactive means flat fitted curve, though single readings scatter.
On the % scale 0 is the no-effect control and ±100 the full control effect; potency means the concentration at half of the fitted maximal effect.

What follows are compounds tested on CRL-7250 (assay: Cytotoxic Profiling of Annotated Libraries Using Quantitative High-Throughput Screening (AID 1296008; further: nearly all actives have a fitted effect of over 60% in size)). Conditions: Five cell lines viability, CellTiter-Glo ATP luminescence, 48-72 h; max response: active compounds read low.
Summary of the method: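 Cells exposed to compounds for 48 or 72 hr at 37 degrees Celsius. Viability read as ATP-coupled luminescence with CellTiter-Glo after 10 min at room temperature.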
`C=C1C(=O)O[C@@H]2C[C@H](C)[C@@H]3CC(=O)C(C)=C3C[C@H]12` was tested, and the Potency was 10.3 µM (active). In the case of `C=C1C(=O)O[C@H]2/C=C(/C)[C@@H](OC(C)=O)C/C=C(\C)C[C@@H](OC(=O)/C(=C/C)COC(=O)/C(=C/C)CO)[C@@H]12`, the Potency is reported as 8.93 µM (active). `Fc1ccc2[nH]ccc2c1-c1nc(N2CCOCC2)c2sc(CN3CCN(CC4CC4)CC3)cc2n1` was tested, and the max response was -20.6%. For `C[C@@H](N[C@H]1CCCC[C@@H]1NC(=O)c1ccc(Cl)cc1)c1cccc2ccccc12`, the max response was 0.829%. For `N#Cc1ccc(Nc2nc(-c3ccc(O)cc3O)cs2)cc1C(F)(F)F`, the Potency was 5.8 µM (active). For `CC(C)S(=O)(=O)NC[C@H](C)c1ccc(-c2ccc(CCNS(C)(=O)=O)cc2)cc1`, the Potency was 4.61 µM (active). For `Cn1c(=O)c2c(ncn2Cc2ccc(C(C)(C)C)cc2)n(C)c1=O`, the Potency was 1.3 µM (active). `COC1CC(=O)C23C(=O)NC(Cc4c[nH]c5ccccc45)C2C(C)C2(C)OC2C3/C=C/CC(C)CC1O` (configuration not stated) was tested, and the Potency was 5.02 µM (active). With `COC1CC/C=C(\C)C(=O)Nc2cc(O)cc(c2)CC(C)CC(OC)C(O)C(C)/C=C(\C)C1OC(N)=O` (configuration not stated) the Potency was 3.17 µM (active). `C=C1C(=O)OC2/C=C(\COC(C)=O)CC/C=C(\C=O)CC(OC(=O)CC(C)C)C12` (configuration not stated) was tested, and the Potency was 7.96 µM (active). `O=C1C(Cc2ccc(O)cc2)N2C(=O)CCN(C(=O)NCc3ccccc3)C2CN1Cc1cccc2ccccc12` (configuration not stated) was tested, and the Potency was 4.61 µM (active). With `CC(O)C(C)n1ncn(-c2ccc(N3CCN(c4ccc(OCC5COC(Cn6cncn6)(c6ccc(Cl)cc6Cl)O5)cc4)CC3)cc2)c1=O` (configuration not stated) the outcome was “inactive”. `C=C1CC[C@@H]2[C@](C)(CO)[C@H](O)CC[C@@]2(C)[C@@H]1C/C=C1/C(=O)OCC1O` (some centres not stated) was tested, and the Potency was 18.4 µM (active). With `CCC(C)CC(=O)OC1C(=O)C(CO)=CC(O)C1C(C)C` (configuration not stated) the Potency was 18.4 µM (active). `CC(C)=CCCC1(C)/C=C/C(OC(=O)C=C(C)C)C(C)(O)/C=C/C(=O)/C(CO)=C\C1` (configuration not stated) showed a max response of -29.1%. For `C=C1C(=O)O[C@@H]2[C@H]3C(C)=CC(=O)C3=C(C)CC[C@@H]12`, the Potency was 7.31 µM (active). `COc1cc2c(cc1OC(C)C)[C@H](c1ccc(Cl)cc1)N(c1ccc(N(C)CC3CCC(N4CCN(C)C(=O)C4)CC3)cc1)C(=O)C2` (some centres not stated) was tested, and the Potency was 18.4 µM (active). Work on `CCCCNc1ncc(-c2ccc(CN3CCOCC3)cn2)c(NC2CCC(O)CC2)n1` (configuration not stated) yielded a max response of -14.5%. `C[C@@H]1O[C@@H](O[C@H]2[C@H](OC(=O)[C@]34CCC(C)(C)C[C@H]3C3=CCC5[C@@]6(C)C[C@H](O)[C@H](O[C@@H]7O[C@H](CO)[C@@H](O)[C@H](O)[C@H]7O)[C@](CO)(C(=O)O)C6CC[C@@]5(C)[C@]3(C)C[C@H]4O)OC[C@H](O)[C@@H]2O)[C@H](O)[C@H](O)[C@H]1O[C@@H]1OC[C@@H](O)[C@H](O[C@@H]2OC[C@](O)(CO)[C@H]2O)[C@H]1O` (some centres not stated) was tested, and the Potency was 1.38 µM (active). In the case of `CCn1c2ccccc2c2cc(Nc3ccnc(NCCCN4CCOCC4)n3)ccc21`, the Potency is reported as 18.4 µM (active). In the case of `CN(C)CCOC(C)(c1ccccc1)c1ccc(Cl)cc1` (configuration not stated), the Potency is reported as 25.9 µM (active). For `CC(C)n1cnc2c(-c3cnc(N)nc3)nc(N3CCOCC3)nc21`, the Potency was 0.709 µM (active). For `COc1ccc(-c2cc3onc(-c4ccncc4)c3c(=O)n2C)cc1`, the Potency was 0.651 µM (active). `COc1ccc([C@H]2Cc3cccc(O)c3C(=O)O2)cc1OC` was tested, and the max response was -21.6%. In the case of `Cc1csc2c(N[C@@H](C)CN3CCN(S(=O)(=O)c4ccc(Cl)c(Cl)c4)CC3)ncnc12`, the Potency is reported as 0.259 µM (active). For `Cc1nnc(C[C@@H]2C=C(c3ccc(Cl)cc3)c3ccccc3-n3c(C)nnc32)o1`, the Potency was 0.651 µM (active). In the case of `COc1cc(S(C)(=O)=O)ccc1Nc1nc2ccc(-c3ccc(NC(=O)[C@H](C)c4ccc(F)cc4)cc3)cn2n1`, the outcome is reported as “inactive”. With `Nc1nc(NC2CC2)cc(-c2cccc(Cl)c2Cl)n1` the max response was -27.4%. With `O=C(NCCCc1ccccc1)c1cccc(-c2cc(O)c3ncccc3c2)c1` the Potency was 5.17 µM (active). In the case of `COCC(=O)NC/C=C/c1ccc2ncnc(Nc3ccc(Oc4ccc(C)nc4)c(C)c3)c2c1`, the Potency is reported as 9.2 µM (active). Work on `O=C1Nc2nc(-c3c(O)cccc3OCC3CC3)cc([C@@H]3CCCNC3)c2CO1` yielded a max response of -29.4%. For `CC(C)S(=O)(=O)Nc1ccc(F)c(C(=O)c2c[nH]c3ncc(-c4cccnc4)cc23)c1F`, the Potency was 18.4 µM (active).
